Pf growth 48h: inhibits P. falciparum growth in the first generation, 48 h | P. falciparum luciferase growth in erythrocytes, 48 h | Potency, µM (doses to about 28.7 µM), usual class: inhibitors | 310,000 tested, 5.9% active | AID 504832; active = well fitted inhibition curve with a large enough effect; inconclusive = small, poorly fitted or top-dose-only effect, or another doubt; inactive = no such curve, though single readings can be large or run the other way
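Luciferase-expressing parasites in RBCs, 2% Hct / 0.1% parasitemia final; RPMI 1640 + 0.5% Albumax; 37 C, 5% CO2, one generation; luminescence read-out, lower signal = inhibition.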
NS1 inh: influenza NS1 inhibition | Potency, µM (highest dose often 46.1 µM) | 270,000 tested, 0.4% active | AID 2326; note: actives are rising curves; nearly all actives have a fitted effect of over 50% in size
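Read-out: OD600 growth recovery of NS1-expressing budding yeast. Cells grown overnight at 30C in -URA glucose medium, washed, resuspended and diluted 1:100 in 2% galactose assay medium, pH 6.0. Same strain lacking NS1 served as positive control.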
SARS PLpro yeast: SARS-CoV PLP inhibition in yeast; 330,000 tested, 0.19% active; Potency, µM (doses to about 32.9 µM), actives largely listed as activators; S. cerevisiae expressing SARS-CoV PLpro, growth rescue; AID 485353; note: nearly all actives have a fitted effect of over 55% in size
RE007 growth inh: less growth of the S. pombe RE007 Vpr strain. S. pombe RE007 Vpr strain, BacTiter-Glo ATP luminescence, 24 h. Potency, µM (highest dose often 92.2 µM), hits mostly inhibitors. 360,000 tested, 0.21% active. AID 651644; active = well fitted falling curve with a large enough effect; inconclusive = small, poorly fitted or top-dose-only effect; inactive = no such curve, though single readings can be large or run the other way; note: nearly all actives have a fitted effect of over 50% in size
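Fission yeast strain RE007, carrying one chromosomally integrated HIV-1 vpr copy, was seeded at OD 0.01 in PMG+AL medium with 23 nL pinned compound. After 24 h at 30 °C and 99% humidity, viability was read by BacTiter-Glo luminescence.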
Pf growth 96h: P. falciparum growth inhibition at 96 hours | Potency, µM (series often up to 28.7 µM), actives largely listed as inhibitors | 320,000 tested, 6.9% active | AID 504834 | P. falciparum luciferase reporter growth, 96 h; active = well fitted inhibition curve with a large enough effect; inconclusive = small, poorly fitted or top-dose-only effect, or another doubt; inactive = no such curve, though single readings can be large or run the other way
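Two parasite generations (96 h, 37 C, 5% CO2) of compound exposure in infected erythrocytes (0.05% parasitemia, 2% hematocrit). Luciferase-reporter P. falciparum; decreased luminescence indicates inhibited growth, aimed at apicoplast-acting delayed death.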
Hits are given with their value; [ ] = another dose, or the depositor's remark. The list is not random: actives were taken first. Their share in the collection is about 9.5%. Unless noted, calls come from the whole dose curve.

What do the screens show for `CC[C@H](CO)Nc1nc(NCc2ccccc2)c2ncn(C(C)C)c2n1`?
NS1 inh: inactive

What do the screens show for `COc1ccc(/C(N)=N/OC(=O)Cc2ccccc2[N+](=O)[O-])cc1`?
Pf growth 48h: inactive; NS1 inh: inactive; SARS PLpro yeast: inactive; RE007 growth inh: inactive; Pf growth 96h: 13µM

How did COc1ccc(-c2ccc(/C=C(\NC(=O)c3ccccc3)C(=O)N3CCOCC3)o2)cc1 do in these assays?
Pf growth 48h: 13µM; NS1 inh: inactive; SARS PLpro yeast: inactive; RE007 growth inh: inactive; Pf growth 96h: inactive

How did N=c1oc2cc(O)ccc2cc1C(=O)Nc1ccc(Br)cc1 do in these assays?
Pf growth 48h: inactive; NS1 inh: inactive; SARS PLpro yeast: inactive; RE007 growth inh: inactive; Pf growth 96h: 0.74µM

How did COc1cccc(C(=O)NCC(c2cccnc2)N2CCN(c3ccccc3OC)CC2)c1 (stereo unspecified) do in these assays?
Pf growth 48h: 12µM; NS1 inh: inactive; SARS PLpro yeast: inactive; RE007 growth inh: inactive; Pf growth 96h: inconclusive

How did Cc1cccc(NC(=O)CN2CCC(NC(=O)C3CCCCC3)CC2)c1C do in these assays?
Pf growth 48h: inactive; NS1 inh: inactive; SARS PLpro yeast: inactive; RE007 growth inh: inactive; Pf growth 96h: 4.15µM

Results for C(=N\Nc1nc2ccccc2[nH]1)/c1ccncc1 ?
Pf growth 48h: inconclusive; SARS PLpro yeast: inactive; RE007 growth inh: inactive; Pf growth 96h: inactive

How did CCc1c(C)c(C#N)c2nc3ccccc3n2c1NCCOC do in these assays?
Pf growth 48h: 1.65µM; NS1 inh: inactive; SARS PLpro yeast: inactive; RE007 growth inh: inactive; Pf growth 96h: inconclusive

Results for NNC(=O)C1CC1c1ccccc1 (stereo unspecified) ?
Pf growth 48h: inactive; NS1 inh: inactive; SARS PLpro yeast: inactive; RE007 growth inh: inactive; Pf growth 96h: 9.3µM

Results for COc1ccc(C)cc1Nc1n[n+](-c2ccccc2)c(-c2c(Cl)cccc2Cl)s1 ?
Pf growth 48h: 10.4µM; NS1 inh: inactive; SARS PLpro yeast: inactive; RE007 growth inh: inactive; Pf growth 96h: 7.38µM

What do the screens show for `Cc1nc2ccc(NC(=O)c3ccco3)cc2nc1C`?
Pf growth 48h: inactive; NS1 inh: inactive; SARS PLpro yeast: inactive; RE007 growth inh: inactive; Pf growth 96h: inactive

Results for Fc1ccc(C2=CCN(C(c3cccs3)c3nnnn3CCc3ccccc3)CC2)cc1 (stereo unspecified) ?
Pf growth 48h: inactive; NS1 inh: inactive; SARS PLpro yeast: inactive; RE007 growth inh: inactive

Results for CC(C)N(Cc1cc2ccccc2[nH]c1=O)C(=O)c1cccnc1 ?
Pf growth 48h: inactive; NS1 inh: inactive; SARS PLpro yeast: inactive; RE007 growth inh: inactive; Pf growth 96h: inactive

What do the screens show for `CCc1ccc(NC(=O)CSc2nnc(COc3ccc4c(c3)CCCC4)o2)cc1`?
NS1 inh: inactive; SARS PLpro yeast: inactive; RE007 growth inh: inactive; Pf growth 96h: inconclusive

How did O=C(Nc1cccc(NC(=O)c2ccccc2Cl)c1)c1ccc(F)cc1 do in these assays?
Pf growth 48h: inactive; NS1 inh: inactive; SARS PLpro yeast: inactive; RE007 growth inh: inactive; Pf growth 96h: inactive

What do the screens show for `CS(=O)(=O)c1cc(N2CCOCC2)ccc1CNC[C@H]1O[C@@H](n2cnc3c(=O)[nH]c(N)nc32)[C@H](O)[C@@H]1O`?
RE007 growth inh: inactive

How did COc1cc(NCCC(=O)O)c2ncccc2c1 do in these assays?
NS1 inh: inactive

Results for Cc1ccc(NC(=O)CN2C(=O)S/C(=C\c3ccc(C(=O)O)cc3)C2=O)cc1 ?
Pf growth 48h: inactive; NS1 inh: inactive; SARS PLpro yeast: inconclusive; RE007 growth inh: inactive; Pf growth 96h: 14.7µM

Results for O=C(N/N=C/c1ccc(OCC(=O)N2CCCCC2)cc1)c1ccccc1O ?
Pf growth 48h: inactive; NS1 inh: inactive; SARS PLpro yeast: inconclusive; RE007 growth inh: inactive; Pf growth 96h: inactive

What do the screens show for `NC(Cc1ccc(C(F)(F)F)cc1)c1csc(Nc2nncc3ccccc23)n1` (stereo unspecified)?
RE007 growth inh: inactive

What do the screens show for `Cc1cccc(C)c1NC(=O)C(C1CC1)n1c(-c2ccc(-c3ccccc3)cc2)nc2ccccc21` (stereo unspecified)?
RE007 growth inh: inactive

How did CC(C)N(Cc1nnc(-c2ccc(Cl)cc2)o1)C(=O)c1cc2ccccc2o1 do in these assays?
Pf growth 48h: inactive; SARS PLpro yeast: inactive; RE007 growth inh: inactive; Pf growth 96h: inconclusive

What do the screens show for `CC1CN(S(=O)(=O)c2cccc(C(=O)Nc3ccccc3N3CCCCC3)c2)CC(C)O1` (stereo unspecified)?
Pf growth 48h: 11.7µM; SARS PLpro yeast: inactive; RE007 growth inh: inactive; Pf growth 96h: inconclusive

What do the screens show for `Cc1c(N=C/C=C2\N(C)c3ccccc3C2(C)C)c(=O)n(-c2ccccc2)n1C`?
Pf growth 48h: inactive; NS1 inh: inactive; SARS PLpro yeast: inactive; RE007 growth inh: inactive; Pf growth 96h: 4.1µM

How did CCOc1ccc(S(=O)(=O)N2CCN(C(=O)CCOc3ccccc3C)CC2)cc1 do in these assays?
Pf growth 48h: 10µM; SARS PLpro yeast: inactive; RE007 growth inh: inactive; Pf growth 96h: inconclusive

Results for CCC(C)(C)C1CCc2[nH]nc(C(=O)NCc3ccccn3)c2C1 (stereo unspecified) ?
Pf growth 48h: 15µM; SARS PLpro yeast: inactive; RE007 growth inh: inactive; Pf growth 96h: 9.3µM

How did O=C(COC(=O)c1ccccc1NCCO)Nc1cc(C(F)(F)F)ccc1N1CCOCC1 do in these assays?
Pf growth 48h: inconclusive; NS1 inh: inactive; SARS PLpro yeast: inactive; RE007 growth inh: inactive; Pf growth 96h: inconclusive

What do the screens show for `Cc1ccc(NC(=O)/C(=C\c2cccs2)NC(=O)c2ccccc2)cc1`?
Pf growth 48h: inconclusive; NS1 inh: inactive; SARS PLpro yeast: inactive; RE007 growth inh: inactive; Pf growth 96h: 7.4µM

How did N#Cc1ccccc1S(=O)(=O)N1CCN(C(=O)CN2C(=O)NC3(CCCC3)C2=O)CC1 do in these assays?
Pf growth 48h: inactive; SARS PLpro yeast: inactive; RE007 growth inh: inactive; Pf growth 96h: inactive

Results for CSCCC1NC2(C(=O)Nc3c(Cl)cccc32)[C@@H]2C(=O)N(C3CCCC3)C(=O)[C@H]12 (stereo partly specified) ?
Pf growth 48h: inconclusive; NS1 inh: inactive; SARS PLpro yeast: inactive; RE007 growth inh: inactive; Pf growth 96h: 10.4µM

Results for Cc1nc2oc3c(NCc4ccccc4)ncnc3c2c2c1COC(C)(C)C2 ?
Pf growth 48h: 12µM; NS1 inh: inactive; SARS PLpro yeast: inactive; RE007 growth inh: inactive[3.69 µM]; Pf growth 96h: inconclusive

What do the screens show for `Cc1cc(S(=O)(=O)Nc2cccc(O)c2)c(C)s1`?
Pf growth 48h: inconclusive; NS1 inh: inactive; SARS PLpro yeast: inactive; RE007 growth inh: inactive; Pf growth 96h: inactive

Results for CCOC(=O)C1CCN(C(=O)c2ccccc2NS(=O)(=O)c2ccccc2)CC1 ?
Pf growth 48h: inactive; NS1 inh: inactive; SARS PLpro yeast: inactive; RE007 growth inh: inactive; Pf growth 96h: inactive

How did C[n+]1ccccc1/C=C/c1ccc([N+](=O)[O-])cc1 do in these assays?
Pf growth 48h: 1.3µM; NS1 inh: inactive; SARS PLpro yeast: inactive; RE007 growth inh: inactive; Pf growth 96h: inactive
